Among the data in ChEMBL document CHEMBL3988442, “University of Dundee, Small-Polar-MMV Screening Library” (2021) are Percent Effect values, retold here.

Molecules are shown by their SMILES. For some assays here: Entries with a potency or affinity are not part of this list.

Holding throughout (set-up): scale not given: direction of the effect not stated beside the values
The target of test [1] is Protein translocase subunit SecA (Escherichia coli (strain K12)) (UniProt P10408). The experiment in a line: Assay to Identify E. coli SecA ATPase Inhibitors. Particulars: 30 µM. In kind it is functional.
Protein translocase subunit SecA (Escherichia coli (strain K12)), sequence (P10408 whole entry): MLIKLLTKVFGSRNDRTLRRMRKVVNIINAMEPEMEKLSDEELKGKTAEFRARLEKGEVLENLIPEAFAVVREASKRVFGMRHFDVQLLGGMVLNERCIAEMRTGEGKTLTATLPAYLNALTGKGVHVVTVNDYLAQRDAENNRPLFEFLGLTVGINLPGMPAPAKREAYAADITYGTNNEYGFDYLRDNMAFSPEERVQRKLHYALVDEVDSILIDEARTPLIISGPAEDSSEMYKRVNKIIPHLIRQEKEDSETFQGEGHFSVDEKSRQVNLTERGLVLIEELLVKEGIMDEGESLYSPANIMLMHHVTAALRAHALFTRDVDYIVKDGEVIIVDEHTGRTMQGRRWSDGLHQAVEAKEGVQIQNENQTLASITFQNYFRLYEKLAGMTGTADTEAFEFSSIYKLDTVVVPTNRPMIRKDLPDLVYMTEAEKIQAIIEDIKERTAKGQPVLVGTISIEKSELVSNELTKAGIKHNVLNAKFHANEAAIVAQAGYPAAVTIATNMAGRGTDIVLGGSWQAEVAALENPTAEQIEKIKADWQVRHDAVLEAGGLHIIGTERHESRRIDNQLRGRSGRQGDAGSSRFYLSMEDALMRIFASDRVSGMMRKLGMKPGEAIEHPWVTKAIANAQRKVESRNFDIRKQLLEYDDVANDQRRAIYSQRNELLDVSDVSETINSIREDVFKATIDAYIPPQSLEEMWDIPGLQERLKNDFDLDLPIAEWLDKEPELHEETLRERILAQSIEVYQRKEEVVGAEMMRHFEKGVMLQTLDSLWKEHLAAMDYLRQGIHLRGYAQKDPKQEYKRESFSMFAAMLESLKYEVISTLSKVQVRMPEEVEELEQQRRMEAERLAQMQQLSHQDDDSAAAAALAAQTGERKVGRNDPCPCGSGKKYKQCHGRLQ
Test [2] addresses T1, Ubiquitin-activating enzyme e1, putative (Leishmania donovani (strain BPK282A1)) (UniProt E9BSI1).
T1 sequence (whole entry): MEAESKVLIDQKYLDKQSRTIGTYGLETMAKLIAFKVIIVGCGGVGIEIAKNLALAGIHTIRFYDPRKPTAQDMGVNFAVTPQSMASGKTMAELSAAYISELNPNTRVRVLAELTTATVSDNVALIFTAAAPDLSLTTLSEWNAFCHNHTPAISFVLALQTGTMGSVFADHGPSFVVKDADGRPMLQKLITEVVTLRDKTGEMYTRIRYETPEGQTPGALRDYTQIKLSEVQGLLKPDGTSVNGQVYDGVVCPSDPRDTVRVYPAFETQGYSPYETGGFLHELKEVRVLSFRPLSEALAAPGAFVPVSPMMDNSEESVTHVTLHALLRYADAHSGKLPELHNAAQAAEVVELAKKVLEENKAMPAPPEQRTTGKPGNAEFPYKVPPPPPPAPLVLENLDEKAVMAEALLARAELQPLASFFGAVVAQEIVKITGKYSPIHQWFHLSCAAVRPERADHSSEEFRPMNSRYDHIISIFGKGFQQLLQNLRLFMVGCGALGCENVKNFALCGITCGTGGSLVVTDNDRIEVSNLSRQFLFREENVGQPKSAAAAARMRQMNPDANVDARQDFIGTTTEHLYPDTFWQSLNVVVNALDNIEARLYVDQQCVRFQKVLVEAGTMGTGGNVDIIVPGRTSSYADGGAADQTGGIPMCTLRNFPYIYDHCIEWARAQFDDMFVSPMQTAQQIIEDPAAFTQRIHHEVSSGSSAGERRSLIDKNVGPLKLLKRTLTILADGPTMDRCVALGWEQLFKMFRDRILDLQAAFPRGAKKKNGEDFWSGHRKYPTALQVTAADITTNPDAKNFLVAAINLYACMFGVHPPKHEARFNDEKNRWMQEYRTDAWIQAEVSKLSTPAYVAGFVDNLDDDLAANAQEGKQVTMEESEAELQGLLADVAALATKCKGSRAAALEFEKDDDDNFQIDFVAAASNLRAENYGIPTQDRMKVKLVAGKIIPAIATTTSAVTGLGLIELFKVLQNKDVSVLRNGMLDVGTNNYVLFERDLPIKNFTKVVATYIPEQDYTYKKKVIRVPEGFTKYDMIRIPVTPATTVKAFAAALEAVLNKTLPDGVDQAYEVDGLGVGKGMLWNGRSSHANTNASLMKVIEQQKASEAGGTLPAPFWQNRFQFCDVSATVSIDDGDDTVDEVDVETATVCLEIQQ
The experiment in a line: Leishmania donovani Ubiquitin Activating Enzyme (LdE1). In kind it is functional. To be noted: 30 µM.

Test [3] concerns the target Sialic acid-binding Ig-like lectin 9 (Homo sapiens) (UniProt Q9Y336). The experiment in a line: Hs-Siglec9 ALPHAscreen SOP 20170721. To be noted: 10 µM. On the technique in general: Bead proximity is the source of the signal in Alpha formats.
A further test deals with Trypanosoma cruzi. The test is described as follows: Trypanosoma cruzi phosphomannomutase and mannose-1-phosphate guanylyltransferase assay. Particulars: 10 µM. It is filed as functional.
In test [4] the target is T2, Arginase-2, mitochondrial (Homo sapiens) (UniProt P78540).
T2 sequence (whole entry): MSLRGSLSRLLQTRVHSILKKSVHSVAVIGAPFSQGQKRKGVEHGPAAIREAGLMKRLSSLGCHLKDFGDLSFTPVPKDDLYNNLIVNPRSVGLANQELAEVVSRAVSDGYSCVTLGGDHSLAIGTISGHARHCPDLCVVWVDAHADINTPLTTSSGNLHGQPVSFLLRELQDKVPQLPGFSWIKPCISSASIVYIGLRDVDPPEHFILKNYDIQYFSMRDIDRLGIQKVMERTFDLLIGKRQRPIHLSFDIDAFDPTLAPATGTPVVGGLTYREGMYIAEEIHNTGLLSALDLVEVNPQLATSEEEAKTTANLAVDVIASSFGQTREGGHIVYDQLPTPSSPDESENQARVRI
The experiment in a line: in vitro enzyme assay to detect the production of urea directly proportional to the activity of Arginase II. Note: in the data most compounds retested in dose-response had high values. In kind it is functional. To be noted: 33.3 µM.

The target of test [5] is T3, Proteasome subunit beta (Trypanosoma cruzi) (UniProt O96673).
T3 sequence (whole entry): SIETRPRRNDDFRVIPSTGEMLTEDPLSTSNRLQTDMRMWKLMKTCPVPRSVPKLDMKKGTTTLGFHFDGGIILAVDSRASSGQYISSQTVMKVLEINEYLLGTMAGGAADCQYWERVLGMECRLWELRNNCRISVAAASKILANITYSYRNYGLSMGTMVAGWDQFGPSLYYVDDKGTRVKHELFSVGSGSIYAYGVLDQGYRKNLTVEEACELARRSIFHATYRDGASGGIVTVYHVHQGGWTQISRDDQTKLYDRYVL
The experiment in a line: Trypanosoma cruzi proteasome chymotrypsin-like activity (TcProtChymo) assay. Note: in the data most compounds retested in dose-response had high values. Particulars: 9.37 µM. In kind it is functional.

The species entered for the next test is Homo sapiens. The test is described as follows: To identify inhibition of the IFN signalling (Jak-Stat) pathway via expression of an eGFP reporter gene under the control of an IFN-stimulated response element (ISRE) containing MxA promoter. In kind it is functional. To be noted: 30 µM. (Reporter assays use an easily measured gene product as a stand-in for the process of interest.)

Test [6] has as its target T4, Tyrosyl-tRNA synthetase, putative (Trypanosoma cruzi (strain CL Brener)) (UniProt Q4DSP6).
T4 sequence (whole entry): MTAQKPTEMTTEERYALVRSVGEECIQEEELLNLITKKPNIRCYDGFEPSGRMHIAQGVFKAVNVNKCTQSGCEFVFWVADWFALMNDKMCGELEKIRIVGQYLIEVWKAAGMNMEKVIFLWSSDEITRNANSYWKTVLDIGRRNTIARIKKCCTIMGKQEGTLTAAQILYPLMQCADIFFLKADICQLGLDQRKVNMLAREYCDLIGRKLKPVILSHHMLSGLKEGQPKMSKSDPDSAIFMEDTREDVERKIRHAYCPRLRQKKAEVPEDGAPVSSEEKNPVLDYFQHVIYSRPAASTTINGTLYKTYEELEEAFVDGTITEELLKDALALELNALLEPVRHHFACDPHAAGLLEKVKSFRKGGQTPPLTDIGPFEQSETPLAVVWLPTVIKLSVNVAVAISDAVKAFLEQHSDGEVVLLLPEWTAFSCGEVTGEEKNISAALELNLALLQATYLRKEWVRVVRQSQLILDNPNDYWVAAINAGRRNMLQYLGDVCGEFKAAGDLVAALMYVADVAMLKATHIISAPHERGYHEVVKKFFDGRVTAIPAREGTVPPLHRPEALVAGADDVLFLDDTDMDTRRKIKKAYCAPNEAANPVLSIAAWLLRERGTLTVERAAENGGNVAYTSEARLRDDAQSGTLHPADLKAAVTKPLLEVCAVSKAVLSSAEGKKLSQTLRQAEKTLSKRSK
The test is described as follows: Trypanosoma cruzi tyrosyl tRNA synthetase (TcYRS) _High Tyrosine SOP. Note: in the data most compounds retested in dose-response had high values. It is filed as functional. To be noted: 30 µM.

Test [7] addresses T4, Tyrosyl-tRNA synthetase, putative (Trypanosoma cruzi (strain CL Brener)). The experiment in a line: Trypanosoma cruzi tyrosyl tRNA synthetase (TcYRS) SOP. It is filed as functional. To be noted: 30 µM.
The target in test [8] is Chromo domain-containing protein 1 (Saccharomyces cerevisiae (strain ATCC 204508 / S288c) (Baker's yeast)) (UniProt P32657). The test is described as follows: ScCHD-1 Enzyme Inhibition Assay. Note: in the data most compounds retested in dose-response had high values. Particulars: 30 µM. It is filed as functional.
Chromo domain-containing protein 1 (Saccharomyces cerevisiae (strain ATCC 204508 / S288c) (Baker's yeast)), sequence (P32657 whole entry, the tested form may be a part): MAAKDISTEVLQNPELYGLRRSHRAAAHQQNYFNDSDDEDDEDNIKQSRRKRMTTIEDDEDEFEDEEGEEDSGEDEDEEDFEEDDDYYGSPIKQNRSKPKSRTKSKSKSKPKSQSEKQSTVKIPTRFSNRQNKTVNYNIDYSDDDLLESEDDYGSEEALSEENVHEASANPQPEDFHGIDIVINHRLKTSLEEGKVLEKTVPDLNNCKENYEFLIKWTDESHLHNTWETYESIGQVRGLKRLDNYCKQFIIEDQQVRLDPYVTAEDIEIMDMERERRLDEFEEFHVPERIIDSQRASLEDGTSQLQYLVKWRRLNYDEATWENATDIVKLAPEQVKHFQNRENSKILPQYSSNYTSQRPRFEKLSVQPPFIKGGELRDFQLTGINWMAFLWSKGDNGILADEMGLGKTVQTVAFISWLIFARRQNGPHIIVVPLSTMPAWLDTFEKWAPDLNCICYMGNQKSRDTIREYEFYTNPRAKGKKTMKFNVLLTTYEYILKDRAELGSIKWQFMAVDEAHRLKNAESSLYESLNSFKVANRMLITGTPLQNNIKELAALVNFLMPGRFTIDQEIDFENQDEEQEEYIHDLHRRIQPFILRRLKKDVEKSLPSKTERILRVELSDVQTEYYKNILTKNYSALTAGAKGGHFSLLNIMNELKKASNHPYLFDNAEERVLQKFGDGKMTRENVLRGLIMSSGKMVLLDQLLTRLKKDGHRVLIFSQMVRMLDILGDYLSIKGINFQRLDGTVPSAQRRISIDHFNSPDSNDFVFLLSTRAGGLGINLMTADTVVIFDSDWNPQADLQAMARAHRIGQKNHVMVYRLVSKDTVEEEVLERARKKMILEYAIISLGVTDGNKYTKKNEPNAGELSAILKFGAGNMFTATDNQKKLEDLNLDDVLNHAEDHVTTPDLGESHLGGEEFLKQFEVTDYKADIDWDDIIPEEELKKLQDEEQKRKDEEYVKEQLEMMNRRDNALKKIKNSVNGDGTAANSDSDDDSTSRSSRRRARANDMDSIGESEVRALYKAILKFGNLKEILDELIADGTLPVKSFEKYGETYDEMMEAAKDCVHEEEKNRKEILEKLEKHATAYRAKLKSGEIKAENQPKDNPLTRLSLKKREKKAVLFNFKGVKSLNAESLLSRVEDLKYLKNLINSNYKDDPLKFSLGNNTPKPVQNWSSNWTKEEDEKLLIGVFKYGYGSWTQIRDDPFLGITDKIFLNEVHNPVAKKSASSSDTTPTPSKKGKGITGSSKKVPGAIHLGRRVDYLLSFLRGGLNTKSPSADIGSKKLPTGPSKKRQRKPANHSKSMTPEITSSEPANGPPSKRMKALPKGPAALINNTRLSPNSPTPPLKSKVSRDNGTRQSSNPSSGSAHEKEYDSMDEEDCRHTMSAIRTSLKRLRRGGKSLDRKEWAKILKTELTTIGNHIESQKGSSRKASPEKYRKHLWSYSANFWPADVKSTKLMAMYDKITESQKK

Sialic acid-binding Ig-like lectin 9 (Homo sapiens), sequence (Q9Y336 whole entry): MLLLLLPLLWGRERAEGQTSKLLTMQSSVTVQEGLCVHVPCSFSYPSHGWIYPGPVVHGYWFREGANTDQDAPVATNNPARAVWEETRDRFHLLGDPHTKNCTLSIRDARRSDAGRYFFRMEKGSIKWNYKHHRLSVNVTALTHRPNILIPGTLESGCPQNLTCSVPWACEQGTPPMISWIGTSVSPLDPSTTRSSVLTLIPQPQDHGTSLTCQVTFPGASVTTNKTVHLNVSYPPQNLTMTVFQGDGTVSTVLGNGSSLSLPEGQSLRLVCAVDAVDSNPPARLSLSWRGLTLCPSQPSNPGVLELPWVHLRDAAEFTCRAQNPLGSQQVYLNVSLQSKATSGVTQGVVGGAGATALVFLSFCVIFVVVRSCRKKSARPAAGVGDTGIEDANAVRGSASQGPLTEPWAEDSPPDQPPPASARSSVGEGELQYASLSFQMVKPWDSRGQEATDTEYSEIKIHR

Consider `Cc1ncc2c(n1)CN(Cc1nc3ccccc3o1)CC2`, for which the Percent Effect in [1] was -2.9%; in test [2] it was 8%; in test [3], 3.11%; in the test on Trypanosoma cruzi it was 4.02%; in [4], -2.22%; in test [5], 3.31%. Also, the Percent Effect in the test listed under Homo sapiens is -20.5%; in test [6] it was 25.8%; in test [7] it was 28.2%; in test [8] it was -12.9%.

On to `CCc1nc(C2CCCN2C(=O)c2nccnc2N)no1` (stereo not given), for which the Percent Effect in test [1] was -2.75%; in test [2], -5.13%; in test [3] it was -2.27%; with Trypanosoma cruzi, 8.92%; in test [4] it was 0.82%; in test [5], -4.69%. Besides, the Percent Effect is -2.29% in the test listed under Homo sapiens, -2.39% in test [6], 6.02% in test [7] and -1.91% in [8].

As for `COCCc1noc(CN2CCCC2c2c(C)nn(C)c2C)n1` (stereo not given), the Percent Effect in [1] was -3.14%; in test [2] it was 0%; in [3], 5.73%; with Trypanosoma cruzi, 5.22%; in [4], -0.887%; in [5], 3.14%. In addition, the Percent Effect in the test listed under Homo sapiens was -16.4%; in [6], 1.58%; in test [7], 2.56%; in test [8], -6.66%.

Regarding `Cn1cc(-c2nnn3c2COC(CNCc2nccs2)C3)cn1` (stereo not given), the Percent Effect in test [1] was -3.81%; in test [2], 11.7%; in [3], 1%; in the test on Trypanosoma cruzi it was 4.19%; in test [4] it was 10.5%; in test [5] it was 11.6%. Moreover, the Percent Effect turned out to be 6.11% in the test filed under Homo sapiens, 5.79% in [6], 17.9% in test [7] and 8.68% in test [8].

On to `COCCN1CC[C@]2(CN(C(=O)c3cccs3)C[C@H]2C)C1=O`, for which the Percent Effect in test [1] was 0.25%; in [2], 1.3%; in test [3], 1.96%; in the test with Trypanosoma cruzi, -0.938%; in test [4] it was -0.457%; in test [5], 9.7%. Also, the Percent Effect in the test filed under Homo sapiens is 0.303%; in [6] it was 0.966%; in [7] it was 0%; in test [8] it was 0.0651%.

Take `COc1cc(N2CCCC(c3nccn3CCN(C)C)C2)nc(N)n1` (stereo not given): the Percent Effect in test [1] was -9.14%; in [2], 2.7%; in test [3] it was 4.84%; in the test on Trypanosoma cruzi, 3.59%; in test [4], 4.54%; in test [5], 4.62%. Besides, the Percent Effect was found to be 5.13% in the test filed under Homo sapiens, 7.98% in test [6], 17.1% in test [7] and 11.6% in [8].

`CC(C)c1nccn1-c1cccc(C2CCCN(C3CCCC3)C2)n1` (stereo not given): the Percent Effect in test [1] was -2.48%; in test [2], 6.67%; in test [3], 3.65%; in the test on Trypanosoma cruzi it was 0.197%; in [4] it was 0.885%; in [5], 15.6%. Also, the Percent Effect in the test listed under Homo sapiens was 2.2%; in test [6] it was 6.35%; in [7], 17.5%; in [8], -23.6%.

With `Cc1ccc(C#N)cc1NC(=O)NC1CCCN(c2ncccn2)C1` (stereo not given), the Percent Effect is -5.74% in test [1]; 15.6% in test [2]; 3.91% in [3]; -2.98% in the test on Trypanosoma cruzi; 1.02% in [4]; -1.4% in test [5]. For the same molecule, the Percent Effect was 20.9% in the test listed under Homo sapiens, 3.92% in [6], 18.8% in test [7] and -8.47% in test [8].

With `O=C(C1CCCCC1)N1CCC2(CCCN2CC2CC2)CC1`, the Percent Effect in test [1] was -2.94%; in [2], 11.7%; in [3], -2.33%; with Trypanosoma cruzi, -3.56%; in [4], 1.37%; in test [5], 3.18%. Besides, the Percent Effect in the test listed under Homo sapiens was 13.7%; in [6], 2.9%; in test [7] it was 2.5%; in test [8] it was -6.38%.

In the case of `Cc1ccc(C(CNC(=O)NCc2cc[nH]n2)N2CCOCC2)o1` (stereo not given), the Percent Effect in [1] was -3.05%; in test [2], 12.8%; in test [3], -4.81%; with Trypanosoma cruzi, -4.04%; in [4] it was 0.82%; in test [5], 14.1%. Also, the Percent Effect in the test filed under Homo sapiens was 24.3%; in test [6], 2.39%; in test [7], 10.8%; in test [8] it was -3.31%.

As to `Cc1cc(C(=O)NCCn2nc3ccccn3c2=O)[nH]n1`, the Percent Effect in test [1] is 0.567%; in test [2] it was 12.8%; in [3] it was -9.12%; with Trypanosoma cruzi it was -3.1%; in test [4], 0%; in [5] it was 16.8%. Further, the Percent Effect in the test filed under Homo sapiens is 8.57%; in [6], 1.44%; in test [7], 18.1%; in [8] it was -7.79%.
